Assay [1] in a line: StAR promoter reporter inhibitors, counter-screen for LRH-1 inverse agonist project, cell-based, luminescence, high throughput (AID 651611; in the data active = inhibition above about 28%). The conditions noted are these: StAR promoter luciferase reporter counterscreen, at 3.6 µM, stronger effect = higher value.
Assay [2] concerns the target Nuclear receptor subfamily 5 group A member 2 (Homo sapiens) (UniProt O00482). As to the kind of experiment: NR5A2 activity suppression in reporter cells – cell-based, luminescence, confirmation (AID 651613; in the data active = inhibition above about 42%). The conditions noted are these: cell-based LRH-1 luciferase reporter, inverse agonism; at 3.6 µM; stronger effect = higher value.
For assay [3], the target named is Steroidogenic factor 1 (Homo sapiens) (UniProt Q13285). As to the kind of experiment: inverse agonism at SF1 nuclear receptor – cell-based, luminescence, high throughput, counter-screen for LRH-1 inverse agonist project (AID 651614; in the data active = inhibition above about 44%). Conditions: cell-based SF1 luciferase reporter, at 3.6 µM, stronger effect = higher value.
Sequence of Steroidogenic factor 1 (Homo sapiens) (Q13285 whole entry, looked up, the tested form may be a part): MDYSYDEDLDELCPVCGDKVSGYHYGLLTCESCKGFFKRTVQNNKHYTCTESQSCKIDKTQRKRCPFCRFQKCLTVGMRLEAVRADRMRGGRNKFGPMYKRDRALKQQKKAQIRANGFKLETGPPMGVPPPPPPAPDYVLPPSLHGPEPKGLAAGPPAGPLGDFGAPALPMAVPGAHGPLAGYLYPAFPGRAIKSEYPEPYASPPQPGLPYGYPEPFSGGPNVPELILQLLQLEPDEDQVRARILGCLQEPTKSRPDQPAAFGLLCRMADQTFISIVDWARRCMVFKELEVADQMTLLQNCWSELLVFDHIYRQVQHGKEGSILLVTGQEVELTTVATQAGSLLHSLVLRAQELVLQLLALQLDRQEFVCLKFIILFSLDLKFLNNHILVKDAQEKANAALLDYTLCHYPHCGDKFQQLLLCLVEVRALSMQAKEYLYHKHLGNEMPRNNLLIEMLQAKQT
Assay [4] can be described thus: compounds suppressing VP16-driven luciferase signal – cell-based, luminescence, high throughput, counter-screen for LRH-1 inverse agonist project (AID 651615; in the data active = inhibition above about 33%). Conditions: Gal4-VP16 luciferase reporter cells, at 3.6 µM, stronger effect = higher value.
Assay [5] has as its system transactivating tegument protein VP16 (Human herpesvirus 1). Nature of the assay: compounds suppressing VP16-driven luciferase signal – cell-based, luminescence, single concentration, counter-screen for SRC2 inhibitor project (AID 652007). The conditions noted are these: cell-based VP16 transactivation luciferase reporter, at 8.9 µM, stronger effect = higher value.
Assay [6] deals with Nuclear receptor coactivator 2 (Homo sapiens) (UniProt Q15596). As to the kind of experiment: inhibition of GAL4-SRC2 driven luciferase expression – cell-based, luminescence, HEK293, triplicate, confirmation (AID 652008;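 active = mean inhibition above 46.5%, the solvent-only control mean plus 3 SD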). The conditions noted are these: HEK293 GAL4-SRC2 luciferase reporter, at 8.9 µM, stronger effect = higher value.
Sequence of Nuclear receptor coactivator 2 (Homo sapiens) (Q15596 whole entry, looked up, the tested form may be a part): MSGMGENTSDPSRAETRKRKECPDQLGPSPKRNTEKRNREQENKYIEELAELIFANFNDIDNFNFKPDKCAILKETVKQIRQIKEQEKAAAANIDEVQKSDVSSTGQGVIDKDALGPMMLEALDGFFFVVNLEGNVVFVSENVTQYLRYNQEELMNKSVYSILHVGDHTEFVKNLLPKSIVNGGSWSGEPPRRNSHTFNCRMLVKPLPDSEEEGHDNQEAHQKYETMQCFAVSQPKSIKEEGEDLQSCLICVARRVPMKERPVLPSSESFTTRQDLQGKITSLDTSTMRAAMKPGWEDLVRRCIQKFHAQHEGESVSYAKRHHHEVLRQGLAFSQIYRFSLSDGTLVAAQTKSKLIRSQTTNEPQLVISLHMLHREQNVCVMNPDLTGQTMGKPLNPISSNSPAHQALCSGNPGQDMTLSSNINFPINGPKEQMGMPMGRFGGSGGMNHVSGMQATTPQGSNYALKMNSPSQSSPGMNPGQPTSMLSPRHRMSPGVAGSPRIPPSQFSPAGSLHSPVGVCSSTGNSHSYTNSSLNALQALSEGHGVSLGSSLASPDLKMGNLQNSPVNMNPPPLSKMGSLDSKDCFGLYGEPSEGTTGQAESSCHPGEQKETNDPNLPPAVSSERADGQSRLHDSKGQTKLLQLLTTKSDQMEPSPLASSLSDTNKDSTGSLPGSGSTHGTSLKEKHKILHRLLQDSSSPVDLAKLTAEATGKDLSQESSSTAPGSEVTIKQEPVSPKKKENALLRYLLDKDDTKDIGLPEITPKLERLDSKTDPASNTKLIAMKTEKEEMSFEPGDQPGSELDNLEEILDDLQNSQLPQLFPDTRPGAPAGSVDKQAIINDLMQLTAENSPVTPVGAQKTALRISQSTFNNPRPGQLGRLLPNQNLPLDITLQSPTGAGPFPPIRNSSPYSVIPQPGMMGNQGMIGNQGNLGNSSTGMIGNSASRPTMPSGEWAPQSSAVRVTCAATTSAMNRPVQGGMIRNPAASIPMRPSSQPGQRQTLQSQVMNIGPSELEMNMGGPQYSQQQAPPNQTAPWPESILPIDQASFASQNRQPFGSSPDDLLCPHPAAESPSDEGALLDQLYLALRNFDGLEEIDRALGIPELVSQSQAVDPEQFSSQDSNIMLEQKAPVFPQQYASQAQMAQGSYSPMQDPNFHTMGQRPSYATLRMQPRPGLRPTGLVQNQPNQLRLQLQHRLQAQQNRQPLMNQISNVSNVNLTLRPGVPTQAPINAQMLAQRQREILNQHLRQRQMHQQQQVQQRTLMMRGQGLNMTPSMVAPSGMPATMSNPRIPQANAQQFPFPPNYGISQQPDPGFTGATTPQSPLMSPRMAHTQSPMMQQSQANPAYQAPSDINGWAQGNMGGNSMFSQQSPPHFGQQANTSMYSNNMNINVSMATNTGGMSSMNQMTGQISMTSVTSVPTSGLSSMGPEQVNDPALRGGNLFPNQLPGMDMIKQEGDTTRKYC
The nature of assay [7]: BSA probe fluorescence interference – biochemical, TAMRA-labeled BSA, counter-screen for TCR-CD3 interaction inhibitor project (AID 652035; in the data active = inhibition above about 23%). The conditions noted are these: TAMRA-labeled BSA probe fluorescence counterscreen; at 9.4 µM; stronger effect = higher value.
The subject of assay [8] is T-cell receptor (TCR)-CD3 interaction, human. As to the kind of experiment: blockers of TCR binding to CD3 – biochemical, fluorescence, TAMRA-labeled TCR probe, confirmation (AID 652036; in the data active = inhibition above about 19%). Conditions: TAMRA-labeled TCR probe fluorescence binding assay; at 9.4 µM; stronger effect = higher value.
For assay [9], the system named is DAF-12 nuclear receptor (Heterodera glycines), GAL4-LBD fusion. As to the kind of experiment: hgDAF-12 GAL4 fusion reporter activation, retest – cell-based, luminescence, HEK293, GAL4-LBD fusion, confirmation (AID 743050;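 active = mean activation over triplicate wells above the hit cutoff derived from the earlier primary screen, cut at about 11% in these data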). The conditions noted are these: HEK293 GAL4-hgDAF12 luciferase reporter, agonist mode; at 6.8 µM; stronger effect = higher value.
Assay [10] has as its target Oxysterols receptor LXR-beta (Homo sapiens) (UniProt P55055). Nature of the assay: nonspecific reporter activation via LXR – cell-based, luminescence, HEK293, H. glycines campaign, counter-screen for hgDAF-12 agonist project, confirmation (AID 743051;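 active = mean activation of the triplicate above a set limit carried over from the primary screen, none filed active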). Conditions: HEK293 Gal4-LXR luciferase reporter, 24 h; at 6.8 µM; stronger effect = higher value.
Assay [11] can be described thus: reduced OD of V66 E. coli with T4 gene 2 phage – absorbance, RecBCD inhibitor project, confirmation (AID 651982;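 active = mean inhibition over triplicates exceeding the hit threshold derived in the original primary screen, cut at about 11% in these data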). The conditions noted are these: E. coli V66 + T4 2- phage, growth OD; at 11.9 µM; stronger effect = higher value.
A short description of assay [12]: bacterial growth inhibition – absorbance, high throughput, counter-screen for RecBCD inhibitor project (AID 651983; in the data active = inhibition above about 20%). The conditions noted are these: E. coli viability, absorbance (OD) growth; at 11.9 µM; stronger effect = higher value.
Assay [13] is described as follows: reduced optical density, T4-challenged addAB+ bacteria – absorbance, E. coli V3065, T4 phage, counter-screen for RecBCD inhibitor project, confirmation (AID 651984;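 active = mean inhibition above the solvent-only control wells' mean plus 3 SD, cut at about 22% in these data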). Conditions: E. coli expressing H. pylori AddAB + T4 phage, OD growth; at 11.9 µM; stronger effect = higher value.

A number with no mark means an inactive call. The list shows a part of the results. Activity calls are given as the source filed them. Cut-off read from the data, not from the text of the source, unless noted: active = inhibition above about 36%; inactive = the rest.

The results in this text go back to PubChem BioAssay.

Sequence of Nuclear receptor subfamily 5 group A member 2 (Homo sapiens) (O00482 whole entry, looked up): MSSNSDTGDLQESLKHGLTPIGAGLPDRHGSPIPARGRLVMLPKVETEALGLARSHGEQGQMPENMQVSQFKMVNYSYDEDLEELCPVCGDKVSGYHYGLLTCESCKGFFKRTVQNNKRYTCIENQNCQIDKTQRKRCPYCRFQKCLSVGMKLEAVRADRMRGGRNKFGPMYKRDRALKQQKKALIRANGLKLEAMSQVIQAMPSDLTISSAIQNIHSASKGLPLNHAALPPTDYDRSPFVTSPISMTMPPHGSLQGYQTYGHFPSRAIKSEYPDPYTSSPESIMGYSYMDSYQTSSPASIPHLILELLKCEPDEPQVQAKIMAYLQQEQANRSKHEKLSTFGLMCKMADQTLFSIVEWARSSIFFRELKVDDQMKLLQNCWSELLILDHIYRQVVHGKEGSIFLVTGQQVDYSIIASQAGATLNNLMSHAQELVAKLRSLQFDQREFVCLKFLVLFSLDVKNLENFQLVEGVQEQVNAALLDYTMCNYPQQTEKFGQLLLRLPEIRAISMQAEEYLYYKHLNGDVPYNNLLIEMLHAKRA
Sequence of Oxysterols receptor LXR-beta (Homo sapiens) (P55055 whole entry, looked up, the tested form may be a part): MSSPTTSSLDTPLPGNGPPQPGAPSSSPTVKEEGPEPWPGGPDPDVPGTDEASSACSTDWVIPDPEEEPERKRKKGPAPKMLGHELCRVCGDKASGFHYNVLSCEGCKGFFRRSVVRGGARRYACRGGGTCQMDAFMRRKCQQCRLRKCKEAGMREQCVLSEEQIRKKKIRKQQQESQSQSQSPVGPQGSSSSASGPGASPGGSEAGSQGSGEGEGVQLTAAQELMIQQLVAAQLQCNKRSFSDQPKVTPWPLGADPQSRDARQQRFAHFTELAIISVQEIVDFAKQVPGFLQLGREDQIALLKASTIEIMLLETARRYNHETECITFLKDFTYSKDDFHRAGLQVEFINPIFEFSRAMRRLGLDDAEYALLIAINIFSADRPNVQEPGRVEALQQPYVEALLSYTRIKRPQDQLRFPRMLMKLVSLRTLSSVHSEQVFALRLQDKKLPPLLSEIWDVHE

On to `CCOc1cc(C=O)ccc1O`, for which the inhibition is -4.06% in [1], 41.4% (active) in assay [2], 47.9% (active) in assay [3] and -3.05% in assay [4].

In the case of `NC(=O)c1c(Br)n(C2OC(CO)C(O)C2O)c2ncnc(N)c12` (stereo unspecified), the results for the inhibition in assay [5] and in assay [6] were 15.6% and 35.3%, respectively.

For `CCOP(=O)(OCC)c1cccc(OP(=O)(c2cccc([N+](=O)[O-])c2)c2cccc([N+](=O)[O-])c2)c1`, the inhibition in assay [5] is -4.6%; in assay [6], -32.1%.

In the case of `Cc1nc2cc(-c3ccc(Cl)cc3)nn2c(C)c1CCC(=O)N1CCC2(CC1)OCCO2`, the inhibition was 16.4% in assay [5] and 70.5% (active) in [6].

Turning to `Nc1cccc(SC2CC(=O)N(c3ccc(Cl)cc3C(=O)c3ccccc3)C2=O)c1` (stereo unspecified), the inhibition is 3.94% in assay [5] and 17.3% in [6].

On to `CC(=O)OC(C)(C)/C=C/C(=O)C(C)(O)C1[C@H](O)C[C@@]2(C)C3CC=C4C(CC[C@@H](O)C4(C)C)[C@]3(CO)C(=O)C[C@]12C` (stereo partly specified), for which the inhibition was 31.1% in assay [5] and 55.2% (active) in assay [6].

Take `COC1=C(C)C(=O)C2=C(C1=O)C(CO)N1C(C#N)C3CC4C(C1C2N1CCOC41)N3C` (stereo unspecified): the inhibition in [1] is 86.5% (active); in assay [2] it was 106% (active); in [3], 96.2% (active); in assay [4] it was 95.3% (active); in assay [5] it was 41.7% (active); in assay [6], 57% (active).

Consider `COc1ccc(S(=O)(=O)N2Cc3cnnn3-c3ccccc3C2C#N)cc1` (stereo unspecified), for which the inhibition was 1.55% in [5] and -21% in assay [6].

Take `CN(Cc1cccc(-c2cccnc2)c1)C(=O)Oc1ccc([N+](=O)[O-])cc1`: the figures for the inhibition in [5] and in assay [6] were 2.36% and 49.7% (active), respectively.

Take `CC/C(=N\NC(=O)c1ccccc1O)c1c(O)n(Cc2ccccc2)c(=O)[nH]c1=O`: the inhibition was -6.16% in assay [7] and 29.4% (active) in [8].

As for `CCOC(=O)C1(CCc2ccccc2)CCN(Cc2cccc3cnccc23)CC1`, the inhibition in assay [5] is 10.4%; in assay [6] it was 9.69%.

`CCOP(=O)(OCC)C1(O)C(=O)Nc2ccc(Br)cc21` (stereo unspecified): the inhibition in [5] is -7%; in [6] it was -5.26%.

In the case of `CCn1ccnc1CN1CCCC(C(=O)c2cccc(C(F)(F)F)c2)C1` (stereo unspecified), the inhibition is -3.5% in assay [5] and 15.9% in [6].

As for `CC(C)(C)c1ccc(OC(=O)N2CCCCC2)cc1`, the activation in assay [9] is 14.1% (active); in [10], 0.52%.

As for `CCc1nnc(NS(=O)(=O)c2ccc(N=Cc3c(O)n(-c4ccccc4)c(=O)[nH]c3=O)cc2)s1`, the inhibition in [11] is 11.7% (active); in assay [12] it was 7.85%; in [13] it was 32.1% (active).

Turning to `C=C1C(=O)O[C@H]2C[C@@H](C)[C@@H]3C=CC(=O)[C@@]3(C)C[C@H]12`, the inhibition in assay [5] is 69.4% (active); in assay [6], 23%.

`CC(=O)OC1C(O)C(C)OC(OC2C(OC(=O)C3CCC4C(C3)OC3(CC(OC(=O)/C=C/c5ccccc5)C(C)CO3)C43CO3)OC(C)C(O)C2OC(C)=O)C1O` (stereo unspecified): the inhibition in assay [1] is 96.1% (active); in [2], 109% (active); in assay [3], 97.5% (active); in [4] it was 97.4% (active); in assay [5], 79.4% (active); in [6] it was 75.2% (active).

Regarding `COc1ccc2c3c1O[C@H]1C(=O)CC[C@H]4[C@@H](C2)N(C)CC[C@]314`, the inhibition in assay [5] was -4.81%; in [6], -28.4%.

On to `Cc1nc2cc(-c3cccc(F)c3)nn2c(C)c1CCC(=O)N1CCC2(CC1)OCCO2`, for which the inhibition is -18.5% in assay [5] and 40% in [6].

Take `c1cncc(-c2ccc3n2Cc2cnnn2-c2ccccc2-3)c1`: the inhibition in assay [5] is 11%; in assay [6], 21.8%.
